# Laboratory results published in PubChem BioAssay (NCI).
# “And” between values parts separate entries of the source, which are not always exact repeats. Equal entries are not always repeated. This is part of a sample that, as a whole, favours compounds with a hit. Of some 79,000 tested, about 15% had one in any assay. The source made the active and inactive calls. Rule as the data show it: active = growth inhibition above about 70%; inactive = the rest.
# Test: NCI Yeast Anticancer Drug Screen. Data for the rad50 strain (AID 155);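 also: 0% = growth of vehicle-only cultures of the same strain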
# Details: S. cerevisiae rad50 strain growth inhibition, active compounds read high; at 50.0 µM unless noted
# Outline: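 Compounds were tested on a yeast strain with an engineered DNA damage repair alteration; the reported value is growth inhibition normalised to vehicle treatment.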
row,Structure (SMILES),growth inhibition
1,COc1ccc(/C=C2\N=C3N(Cc4ccccc4)C=C(N)N3C2=O)cc1,2.65% (inactive)
2,O=C1CC(c2ccccc2)n2c(nc3ccccc32)N1 (centres undefined),5% (inactive)
3,C#CC(C)(O)CCC(C)C (centres undefined),-10% (inactive)
4,Clc1ccc(OCC(COc2ccccc2)Oc2nc(-c3ccccc3)nc(-c3ccccc3)n2)cc1 (centres undefined),-14.2% (inactive)
5,c1ccc(C(=NN=C(c2ccccc2)c2ccccc2)c2ccccc2)cc1,17.9% (inactive)
6,CCCCCCN1COCC(COc2ccc(Cl)cc2)OC1 (centres undefined),23.8% (inactive)
7,O=[N+]([O-])c1ccc(CS(=O)Cc2ccccc2)cc1 (centres undefined),10.9% (inactive)
8,COc1ccc(NS(=O)c2ccccc2)cc1 (centres undefined),10.1% (inactive)
9,Cc1ccccc1C(=O)NC(O)(C(F)(F)F)C(F)(F)F,2.4% (inactive)
10,CC(O)CCC(=O)c1nc2ccccc2s1 (centres undefined),-14.4% (inactive)
11,CCOC(=O)c1c[nH]n(-c2ccccc2)c1=O,9.65% (inactive)
12,Nc1c(Cl)ncnc1Nc1ccc(CCO)cc1,-3.6% (inactive)
13,CC(N)C(=O)NO (centres undefined),-20.4% (inactive)
14,CC(=O)NS(=O)(=O)c1ccc(NC(=O)/C=C/C(=O)O)cc1,1.1% (inactive) and -16.6% (inactive)
15,Nc1nc(=O)[nH]c(=O)[nH]1,-5% (inactive)
16,O=C1CCCCC(=O)Nc2ccccc2N1,-22.2% (inactive)
17,NCc1ccc(F)cc1,24.9% (inactive)
18,CC1(C)N=C(C(N)=O)c2ncn(Cc3ccccc3)c2N1,-29% (inactive)
19,C(=Nc1cccnc1)c1ccc(C=Nc2cccnc2)cc1,21.9% (inactive)
